In PubChem BioAssay (EPA / NIEHS):
Results filed as inconclusive are left out. Active and inactive are the calls of the source. Rule for the calls, unless noted: active = hit-call score of the fitted dose curve at least 0.9, where 1 is the maximum; inactive = score below 0.9.

Assays:
[1] = target: human CYP19A1, CYP19A1 (gene 1588) (UniProt P11511); assay: NVS_ADME_hCYP19A1: NovaScreen (NVS) CYP450-related Enzyme Activity (ADME) Assay for human CYP19A1 (AID 2283098; active = hit-call score of the fitted dose curve at least 0.9, where 1 is the maximum;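 for AC50: potency for inhibitors seen as loss of fluorescent enzyme signal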)
human CYP19A1, CYP19A1 (gene 1588), sequence (P11511 whole entry, looked up): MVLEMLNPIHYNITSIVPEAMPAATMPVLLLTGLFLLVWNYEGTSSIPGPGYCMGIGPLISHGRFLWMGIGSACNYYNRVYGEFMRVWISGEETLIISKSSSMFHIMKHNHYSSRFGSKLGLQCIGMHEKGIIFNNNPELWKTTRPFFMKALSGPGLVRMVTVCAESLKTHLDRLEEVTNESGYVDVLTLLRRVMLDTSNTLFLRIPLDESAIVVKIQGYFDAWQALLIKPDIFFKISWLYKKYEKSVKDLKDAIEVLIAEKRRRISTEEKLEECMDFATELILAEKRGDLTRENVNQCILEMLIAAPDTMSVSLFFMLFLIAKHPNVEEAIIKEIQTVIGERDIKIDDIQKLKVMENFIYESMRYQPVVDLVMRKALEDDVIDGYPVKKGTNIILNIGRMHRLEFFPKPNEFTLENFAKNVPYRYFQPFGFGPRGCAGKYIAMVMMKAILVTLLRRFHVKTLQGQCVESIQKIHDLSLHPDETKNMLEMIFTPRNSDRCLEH
In short: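 Cell-free enzyme assay with recombinant protein and a specific fluorogenic substrate, read by fluorescence intensity 0.5 h after dosing. Primary screen ran in duplicate at 10 uM; actives were retested in concentration series. Loss of signal versus acetonitrile baseline.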

[2] = CCTE_Mundy_HCI_Cortical_Synap_Neur_Matur_NeuriteSpotCountPerNeuriteLength: CCTE's Synaptogenesis and Neurite Maturation Assay in rat cortical cells for Neurite Spot Count per Neurite Length, Mundy Lab (AID 2284210)
In short: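 Rat primary cortical cultures, glia arrested with AraC at DIV 5, were dosed with media change at DIV 7 and fixed at DIV 12. Synaptophysin puncta per MAP2-labelled neurite length were quantified by high-content imaging versus DMSO.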

[3] = CCTE_Mundy_HCI_Cortical_NOG_NeuriteLength: CCTE's Neurite Outgrowth Assay in rat cortical cells for Neurite Length, Mundy Lab (AID 2284213);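 for AC50: neurites imaged about 48 to 50 h after chemical exposure began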
In short: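 Neurite length was read by high-content imaging of βIII-tubulin-labelled neurites in rat primary cortical cultures. Activity was fitted relative to DMSO.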

[4] = CCTE_Mundy_HCI_Cortical_Synap_Neur_Matur_NeuriteLength: CCTE's Synaptogenesis and Neurite Maturation Assay in rat cortical cells for Neurite Length, Mundy Lab (AID 2284214)
In short: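 Neurite length in rat primary cortical cultures is imaged after MAP2, synaptophysin and Hoechst staining. Dosing starts DIV 7, ending DIV 12; DMSO serves as negative control and baseline.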

[5] = CCTE_Mundy_HCI_Cortical_Synap_Neur_Matur_NeuriteSpotCountPerNeuron: CCTE's Synaptogenesis and Neurite Maturation Assay in rat cortical cells for Neurite Spot Count per Neuron Count, Mundy Lab (AID 2284215)
In short: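 Rat cortical primary cultures; AraC DIV 5 to arrest glia; dosing + media change DIV 7; fixed DIV 12. Anti-MAP2/anti-synaptophysin, Hoechst nuclei; HCI puncta count per neuron, positive fitting direction vs DMSO.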

[6] = CCTE_Mundy_HCI_Cortical_Synap_Neur_Matur_SynapseCount: CCTE's Synaptogenesis and Neurite Maturation Assay in rat cortical cells for Synapse Count, Mundy Lab (AID 2284218)
In short: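 Synapse count per neuron is measured in rat cortical neurons exposed to chemicals between DIV 7 and DIV 12, with glial growth arrested by AraC at DIV 5. Synaptophysin and MAP2 staining is imaged automatically; activity is fitted relative to DMSO.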

[7] = CCTE_Mundy_HCI_Cortical_Synap_Neur_Matur_CellBodySpotCount: CCTE's Synaptogenesis and Neurite Maturation Assay in rat cortical cells for Cell Body Spot Count, Mundy Lab (AID 2284223)
In short: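 Rat cortical neurons; AraC @ DIV 5; dose + media change DIV 7; fix DIV 12; anti-MAP2/anti-synaptophysin IF, Hoechst; HCI count of soma synaptophysin puncta/neuron; DMSO = negative control.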

[8] = TAMU_PeakParms_SingleDonor1434_QT: Texas A&M University (TAMU) 1.5-hr Human Induced Pluripotent Stem Cell (iPSC)-derived Cardiomyocytes Calcium (Ca+2) Flux Assay for Cardiotoxicity: QT (decay-rise ratio) (AID 2284235; active = hit-call score of the fitted dose curve at least 0.9, where 1 is the maximum)
In short: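 iPSC-derived cardiomyocytes (single donor 1434) dosed at 0.2, 1, 10, 100 uM final in 0.5% DMSO, 90 min at 37C. Ca2+ flux fluorescence decay/rise ratio; EC05 (5% increase versus DMSO) as POD, excluding beat-arrest and severe-notch data.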

[9] = CCTE_Mundy_HCI_Cortical_Synap_Neur_Matur_NeuronCount: CCTE's Synaptogenesis and Neurite Maturation Assay in rat cortical cells for Neuron Count, Mundy Lab (AID 2284242; active = hit-call score of the fitted dose curve at least 0.9, where 1 is the maximum;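 for AC50: neuron number from Hoechst nuclei and MAP2 staining by high-content imaging; hits reduce neuron count versus DMSO baseline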)
In short: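 Imaging-based neuron count in rat cortical cultures after chemical exposure from DIV 7 to DIV 12, with AraC added at DIV 5. Activity is fitted relative to DMSO.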

[10] = IUF_NPC5_oligodendrocyte_differentiation_120hr: Leibniz Research Institute for Environmental Medicine (IUF) 120-hour Oligodendrocyte Differentiation Assay (NPC5) (AID 2284304; active = hit-call score of the fitted dose curve at least 0.9, where 1 is the maximum;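 note: primary human fetal neural progenitor spheres plated to migrate and differentiate; share of O4-positive cells among Hoechst nuclei found by CNN image analysis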)
In short: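 Oligodendrocyte differentiation was scored after 120 h as the O4-positive share of Hoechst-stained nuclei across the neurosphere migration area, using a trained convolutional neural network on high-content fluorescence images. Human fetal neural progenitor spheres were dosed from day 0, normalised to DMSO.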

[11] = TAMU_PeakParms_SingleDonor1434_Asystole: Texas A&M University (TAMU) 1.5-hr Human Induced Pluripotent Stem Cell (iPSC)-derived Cardiomyocytes Calcium (Ca+2) Flux Assay for Cardiotoxicity: Asystole (quiescence of beating) (AID 2284328; active = hit-call score of the fitted dose curve at least 0.9, where 1 is the maximum)
In short: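 Human iPSC-derived cardiomyocytes (donor 1434) were exposed to 0.2, 1, 10 and 100 uM compound in 0.5% DMSO for 90 min at 37C. Ca2+-dye fluorescence gave average peak frequency; POD is EC95, a 95% beat-rate drop versus DMSO.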

[12] = target: human Dual Specificity Protein Phosphatase 3 (DUSP3), DUSP3 (gene 1845) (UniProt P51452); assay: NVS_ENZ_hDUSP3: NovaScreen (NVS) Enzymatic Assay for human Dual Specificity Protein Phosphatase 3 (DUSP3) (AID 2283152; active = hit-call score of the fitted dose curve at least 0.9, where 1 is the maximum;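 note: phosphatase activity of recombinant human DUSP3 on a fluorogenic substrate without cells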)
human Dual Specificity Protein Phosphatase 3 (DUSP3), DUSP3 (gene 1845), sequence (P51452 whole entry, looked up): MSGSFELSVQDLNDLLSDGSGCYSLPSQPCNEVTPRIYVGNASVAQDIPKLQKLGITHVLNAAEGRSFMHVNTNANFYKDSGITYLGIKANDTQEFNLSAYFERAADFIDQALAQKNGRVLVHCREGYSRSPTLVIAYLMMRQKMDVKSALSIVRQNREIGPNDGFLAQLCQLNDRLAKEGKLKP
In short: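 Cell-free assay with recombinant human DUSP3 and fluorogenic substrate, read by fluorescence intensity. Primary screen ran duplicate at 25 uM; actives followed up in concentration series; loss of signal versus DMSO scored.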

[13] = target: human Esterase Plasma (ES), BCHE (gene 590) (UniProt P06276); assay: NVS_ENZ_hES: NovaScreen (NVS) Enzymatic Assay for human Esterase Plasma (ES) (AID 2283157; active = hit-call score of the fitted dose curve at least 0.9, where 1 is the maximum)
human Esterase Plasma (ES), BCHE (gene 590), sequence (P06276 whole entry, looked up): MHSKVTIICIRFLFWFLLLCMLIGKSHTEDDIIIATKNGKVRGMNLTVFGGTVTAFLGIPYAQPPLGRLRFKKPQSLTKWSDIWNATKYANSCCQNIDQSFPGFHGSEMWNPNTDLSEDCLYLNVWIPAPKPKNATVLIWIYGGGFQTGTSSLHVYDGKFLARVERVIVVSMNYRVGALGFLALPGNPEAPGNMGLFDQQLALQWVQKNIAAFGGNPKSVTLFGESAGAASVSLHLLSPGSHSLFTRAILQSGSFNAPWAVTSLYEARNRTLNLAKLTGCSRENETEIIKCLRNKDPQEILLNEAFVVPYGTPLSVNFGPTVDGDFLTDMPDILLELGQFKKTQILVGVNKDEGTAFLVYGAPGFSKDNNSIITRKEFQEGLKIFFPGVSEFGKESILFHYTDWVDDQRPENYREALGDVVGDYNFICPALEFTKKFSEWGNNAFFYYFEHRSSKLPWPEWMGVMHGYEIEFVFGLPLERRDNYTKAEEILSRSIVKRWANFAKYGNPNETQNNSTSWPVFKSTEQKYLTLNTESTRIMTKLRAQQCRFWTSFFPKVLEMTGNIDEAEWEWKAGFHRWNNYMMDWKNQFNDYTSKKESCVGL
In short: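 Cell-free enzyme assay using esterase extracted from human plasma; colorimetric absorbance read 0.25 hour after dosing. Single-concentration duplicate screen at 25 uM, then concentration-response up to 50 uM; loss of signal scored against DMSO baseline.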

[14] = read-out: Tumor necrosis factor receptor superfamily member 6 (Homo sapiens) (UniProt P25445); assay: LTEA_HepaRG_FAS: Life Technologies and Expression Analysis (LTEA) Assay for Fas cell surface death receptor (FAS) using HepaRG (AID 2283447); details: mRNA level, 48 h; actives raise or lower the signal
In short: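 Differentiated human HepaRG cells, pre-cultured 48 h, were exposed in duplicate for 48 h to 8-point half-log concentrations (top 100 uM, 0.5% DMSO) in serum-free induction medium; FAS mRNA measured by qRT-PCR, normalized to ACTB/GAPDH/POLR2A, bidirectional fit versus DMSO.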

[15] = read-out: Fatty acid synthase (Homo sapiens) (UniProt P49327); assay: LTEA_HepaRG_FASN: Life Technologies and Expression Analysis (LTEA) Assay for Fatty Acid Synthase (FASN) using HepaRG (AID 2283448); details: mRNA level, 48 h; actives raise or lower the signal
In short: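 Transcript-level assay: HepaRG liver cells are treated for 48 h across an eight-point range topping at 100 uM, and FASN mRNA, normalized to three housekeeping genes, is compared with DMSO controls in both directions.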

[16] = read-out: Cyclin Dependent Kinase Inhibitor 1A (CDKN1A), CDKN1A (gene 1026); assay: LTEA_HepaRG_CDKN1A: Life Technologies and Expression Analysis (LTEA) Assay for Cyclin Dependent Kinase Inhibitor 1A (CDKN1A) using HepaRG (AID 2283450); details: mRNA level, 48 h; actives raise or lower the signal
In short: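 Read-out is CDKN1A mRNA by TaqMan qRT-PCR, normalized to three housekeeping genes and fitted in both directions against the DMSO baseline. Human HepaRG cells were treated 48 h with test chemicals up to 100 uM in half-log steps, 0.5% DMSO.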

[17] = read-out: Cyclin D1 (CCND1), CCND1 (gene 595); assay: LTEA_HepaRG_CCND1: Life Technologies and Expression Analysis (LTEA) Assay for Cyclin D1 (CCND1) using HepaRG (AID 2283451); details: mRNA level, 48 h; actives raise or lower the signal
In short: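 HepaRG plated 48 h, medium switched to serum-free induction medium, chemicals added in duplicate (top 100 uM, half-log steps, 0.5% DMSO) for 48 h, cells lysed, RNA measured by TaqMan qRT-PCR.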

[18] = read-out: catalase (CAT), CAT (gene 847); assay: LTEA_HepaRG_CAT: Life Technologies and Expression Analysis (LTEA) Assay for catalase (CAT) using HepaRG (AID 2283452); details: mRNA level, 48 h; actives raise or lower the signal
In short: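 Differentiated HepaRG cells in serum-free induction medium were dosed 48 h in duplicate, eight half-log concentrations from 100 uM in 0.5% DMSO. Transcript measured by TaqMan qRT-PCR, normalised to ACTB/GAPDH/POLR2A, fitted bidirectionally against DMSO.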

[19] = read-out: flavin-containing dimethylaniline monooxygenases 3 (FMO3), FMO3 (gene 2328); assay: LTEA_HepaRG_FMO3: Life Technologies and Expression Analysis (LTEA) Assay for flavin-containing dimethylaniline monooxygenases 3 (FMO3) using HepaRG (AID 2283453); details: mRNA level, 48 h; actives raise or lower the signal
In short: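 HepaRG, 48 h exposure, 8-pt half-log series from 100 uM, 0.5% DMSO vehicle, duplicates; FMO3 transcript by Fluidigm TaqMan qRT-PCR, housekeeping-normalized; gain/loss fit vs DMSO.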

[20] = read-out: Cytochrome P450 (CYP1A1), CYP1A1 (gene 1543); assay: LTEA_HepaRG_CYP1A1: Life Technologies and Expression Analysis (LTEA) Assay for Cytochrome P450 (CYP1A1) using HepaRG (AID 2283454); details: mRNA level, 48 h; actives raise or lower the signal
In short: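 HepaRG, 48 h post-plating switched to serum-free induction medium; 8-pt conc-response (top 100 uM, half-log, 0.5% DMSO), duplicates, 48 h. Lysis in RLT, TaqMan qRT-PCR for CYP1A1; gain or loss vs DMSO.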

Measured: AC50

Fatty acid synthase (Homo sapiens), sequence (P49327 whole entry, looked up): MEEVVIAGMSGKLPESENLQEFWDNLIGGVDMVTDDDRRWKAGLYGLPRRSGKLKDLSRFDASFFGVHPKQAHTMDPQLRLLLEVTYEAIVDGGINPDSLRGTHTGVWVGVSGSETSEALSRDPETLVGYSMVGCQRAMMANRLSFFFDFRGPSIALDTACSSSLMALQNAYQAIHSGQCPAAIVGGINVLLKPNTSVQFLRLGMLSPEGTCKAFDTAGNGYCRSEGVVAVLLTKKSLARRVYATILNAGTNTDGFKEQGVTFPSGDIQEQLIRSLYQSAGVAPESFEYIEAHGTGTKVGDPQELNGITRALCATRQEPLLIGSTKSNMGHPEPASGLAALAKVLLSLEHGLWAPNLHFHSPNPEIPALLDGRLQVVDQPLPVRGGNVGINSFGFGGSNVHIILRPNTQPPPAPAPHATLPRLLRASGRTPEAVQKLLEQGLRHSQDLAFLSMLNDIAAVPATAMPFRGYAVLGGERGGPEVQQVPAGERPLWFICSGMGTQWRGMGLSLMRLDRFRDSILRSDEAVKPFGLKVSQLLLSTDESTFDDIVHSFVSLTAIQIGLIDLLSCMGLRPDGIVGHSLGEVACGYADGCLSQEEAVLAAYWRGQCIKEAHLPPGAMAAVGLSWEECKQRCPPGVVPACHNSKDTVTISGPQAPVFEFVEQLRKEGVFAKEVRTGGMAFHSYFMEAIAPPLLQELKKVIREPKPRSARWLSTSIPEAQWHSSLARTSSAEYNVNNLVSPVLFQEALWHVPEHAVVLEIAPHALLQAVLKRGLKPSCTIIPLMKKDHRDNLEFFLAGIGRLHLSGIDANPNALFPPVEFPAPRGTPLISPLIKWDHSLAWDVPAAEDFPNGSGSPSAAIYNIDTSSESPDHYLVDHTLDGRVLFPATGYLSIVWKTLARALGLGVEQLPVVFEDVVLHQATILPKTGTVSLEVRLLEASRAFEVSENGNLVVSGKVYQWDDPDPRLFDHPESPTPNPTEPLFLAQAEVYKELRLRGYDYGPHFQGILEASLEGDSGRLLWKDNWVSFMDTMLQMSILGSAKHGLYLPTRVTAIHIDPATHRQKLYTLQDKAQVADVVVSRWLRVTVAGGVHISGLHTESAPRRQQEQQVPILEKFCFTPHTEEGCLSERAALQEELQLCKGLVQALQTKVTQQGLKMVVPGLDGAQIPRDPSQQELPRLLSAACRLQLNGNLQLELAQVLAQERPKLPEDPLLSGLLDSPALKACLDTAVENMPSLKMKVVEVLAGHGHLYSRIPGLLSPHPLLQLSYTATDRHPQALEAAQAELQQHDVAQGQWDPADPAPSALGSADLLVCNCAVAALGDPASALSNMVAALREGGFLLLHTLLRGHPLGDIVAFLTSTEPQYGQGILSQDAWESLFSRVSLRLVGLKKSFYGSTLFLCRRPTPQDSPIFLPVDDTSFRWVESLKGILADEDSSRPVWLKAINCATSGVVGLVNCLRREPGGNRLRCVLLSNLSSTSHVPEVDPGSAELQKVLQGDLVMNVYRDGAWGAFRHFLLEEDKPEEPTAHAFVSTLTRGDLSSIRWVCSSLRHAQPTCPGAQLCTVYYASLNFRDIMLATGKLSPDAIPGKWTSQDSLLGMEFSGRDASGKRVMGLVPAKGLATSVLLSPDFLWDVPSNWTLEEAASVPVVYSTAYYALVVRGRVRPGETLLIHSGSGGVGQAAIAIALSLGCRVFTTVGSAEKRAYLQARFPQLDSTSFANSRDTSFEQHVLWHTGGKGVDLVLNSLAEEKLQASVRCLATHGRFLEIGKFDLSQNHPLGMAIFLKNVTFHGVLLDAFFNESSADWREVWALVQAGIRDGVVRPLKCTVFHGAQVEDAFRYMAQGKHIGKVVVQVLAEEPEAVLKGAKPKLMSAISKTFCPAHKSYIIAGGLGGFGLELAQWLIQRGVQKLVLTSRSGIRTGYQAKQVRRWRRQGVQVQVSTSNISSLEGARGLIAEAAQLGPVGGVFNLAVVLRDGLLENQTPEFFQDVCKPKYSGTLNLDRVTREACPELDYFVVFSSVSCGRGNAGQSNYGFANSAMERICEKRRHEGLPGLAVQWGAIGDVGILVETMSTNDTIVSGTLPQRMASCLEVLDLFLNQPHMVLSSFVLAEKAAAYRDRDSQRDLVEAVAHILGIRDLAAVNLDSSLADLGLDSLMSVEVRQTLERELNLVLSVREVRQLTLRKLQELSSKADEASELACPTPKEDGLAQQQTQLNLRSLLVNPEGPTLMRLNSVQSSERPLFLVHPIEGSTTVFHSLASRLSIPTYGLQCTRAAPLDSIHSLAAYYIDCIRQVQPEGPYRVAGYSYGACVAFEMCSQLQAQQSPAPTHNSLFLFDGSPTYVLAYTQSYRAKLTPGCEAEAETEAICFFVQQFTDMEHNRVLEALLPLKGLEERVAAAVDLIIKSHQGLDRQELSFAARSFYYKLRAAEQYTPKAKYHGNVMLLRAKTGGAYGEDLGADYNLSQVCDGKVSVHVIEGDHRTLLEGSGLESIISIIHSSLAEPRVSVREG

CCC(=O)c1ccc(Cl)cc1
inactive: [1]

Cc1ccc(OP(=O)(Oc2ccc(C)cc2)Oc2ccc(C)cc2)cc1 (tested in a mixture with another compound)
inactive: [4] | [7] | [8] | [10]
active: [2] 15 µM | [3] 21.4 µM | [5] 15 µM | [6] 15 µM | [9] 24 µM | [11] 7.7 µM

CC1CCCC1.[C-]#[O+].[C-]#[O+].[C-]#[O+].[Mn]
active: [8] 9.92 µM

Nc1ccc(-c2ccc(N)c(N)c2)cc1N
active: [12] 8.44 µM | [13] 29.1 µM

O=C(CCl)c1ccccc1
inactive: [14] | [15] | [16] | [17] | [18] | [19] | [20]

CCOP(=O)(OCC)Oc1ccc([N+](=O)[O-])cc1
active: [1] 6.54 µM

COC(C)(C)CCC[C@H](C)C/C=C/C(C)=C/C(=O)OC(C)C
active: [13] 16.5 µM

CC1OC(C)OC(C)O1 (stereo not given)
inactive: [12] | [13]

CNC(=N[N+](=O)[O-])NCC1CCOC1 (stereo not given)
inactive: [2] | [3] | [7] | [9]
active: [4] 0.0157 µM | [5] 0.00988 µM | [6] 0.00885 µM

N#CCCCCC#N
inactive: [14] | [15] | [16] | [17] | [18] | [19] | [20]

CC1(C)[C@H](C(=O)O[C@H](C#N)c2cccc(Oc3ccccc3)c2)[C@@H]1C=C(Br)Br
inactive: [1] | [2] | [3] | [7] | [11]
active: [4] 8.82 µM | [5] 7.04 µM | [6] 6.79 µM | [9] 23.9 µM | [10] 0.729 µM

O=[N+]([O-])c1ccc(Cl)cc1
inactive: [14] | [15] | [16] | [17] | [18] | [19]
active: [20] 37.8 µM

O=C1C(Cl)=C(Cl)C(=O)C(Cl)=C1Cl
active: [12] 1.19 µM

CC(C)CCCCCCCOP(=O)(Oc1ccccc1)Oc1ccccc1
inactive: [8] | [11]
active: [10] 5.15 µM
